ChEMBL document CHEMBL3988442, “University of Dundee, Small-Polar-MMV Screening Library” (2021)
Hit rate of the full screen: of about 53,000 compounds, about 900 (1.7%) showed an effect of 50% or more. The sample as a whole holds a higher share of strong results than the screen did.

test system: Mycobacterium tuberculosis; test: Cornell - Phenotypic assay to identify agents that inhibit growth of Mycobacterium tuberculosis; assay type: functional; design: scale not given: direction of the effect not stated beside the values; conditions: 10 mM as filed; unlikely as a test dose

| Compound | Percent Effect [%] |
| --- | --- |
| CC(=O)Nc1ccc(F)c(S(=O)(=O)NC(C)(C)C)c1 | 40.62 |
| Cn1cc(CNC2CCCOc3c2ccc2ccccc32)cn1 (stereo not given) | 52.41 |
| Cc1nnsc1C(=O)N1CCC(c2nc3ccccc3[nH]2)CC1 | 0.6445 |
| CN(C(=O)Cn1nnnc1C(C)(C)C)c1ccccc1 | -5.466 |
| Cc1ccc(CN2CCN(c3ccc(F)cn3)CC2=O)cc1C | 39.83 |
| CCOC(=O)C1CCN(C(=O)c2cc(F)ccc2-n2cnnn2)CC1 | -0.0971 |
| COCCCNC(=O)C(C)n1nc(-c2ccco2)cc(N)c1=O (stereo not given) | 37.24 |
| Cc1cc(C)nc(N2CCC(Cn3cc(C(=O)N(C)C)cn3)CC2)n1 | 9.732 |
| COc1cccc(CC(C)NC(=O)NCCNC(C)=O)c1 (stereo not given) | 11.1 |
| Cc1ccc(-c2noc(C3CCN3C(=O)c3cc[nH]n3)n2)s1 (stereo not given) | 52.32 |
| Cc1cc2c(=O)n(CCOCCO)cnc2s1 | 14.22 |
| c1ccc(N2CCOCC3(CCCN(c4nccs4)C3)C2)nc1 (stereo not given) | 23.66 |
| CCOc1ncccc1CNS(=O)(=O)c1ccc2c(c1)CCC2 | 13.09 |
| CC[C@@H]1N(CC2CC2)CCC[C@]12CCC(=O)N2CCOC.O=C(O)C(F)(F)F | 52.28 |
| Cc1ccc(C(=O)N2CCSCC2)cc1NC(=O)NCCO | 4.458 |
| CSc1ncccc1C(=O)NCC(c1ccco1)N(C)C (stereo not given) | 23 |
| Cc1c(C(=O)NC2CCCOC2)nnn1-c1ccccc1 (stereo not given) | -4.644 |
| CN(Cc1nc2ccccc2o1)CC1CCCN1c1cccnn1 (stereo not given) | -25.78 |
| Cc1cc(C)n2ncc(CN3C[C@@H](O)[C@H](Oc4ccccc4)C3)c2n1 | 0.3545 |
| O=C(O)C(F)(F)F.O=C(O)C(F)(F)F.O=C(c1ccc(F)cc1)N1CCN2C[C@H](OCc3cccnc3)C[C@H]2C1 | 19.5 |
| CN(C)c1ncc(NS(=O)(=O)c2ccc(OC(F)(F)F)cc2)cn1 | 23.91 |
| O=S(=O)(Nc1ccc(N2CCOCC2)cn1)c1cccc(F)c1 | 37.01 |
| CN(CCc1nccs1)C(=O)C1(C#N)CCCCC1 | 25.08 |
| Cc1ncsc1-c1cc(C(=O)NCCO)ccn1 | 0.2276 |

| Compound | Percent Effect [%] |
| --- | --- |
| CCOc1cccc2c1OCC(C(=O)NC(C)Cn1cccn1)=C2 (stereo not given) | 7.345 |
| Cc1ncc2c(n1)C1(CCN(C(=O)C(C)C)CC1)OCC2.Cl | 54.97 |
| O=C(NCCC(O)c1ccoc1)Nc1cccs1 (stereo not given) | 106.1 |
| Cc1ncc2c(n1)C1(CCN(C(=O)C3CC3)CC1)OCC2.Cl | 55.8 |
| Cl.O=C(CN1CCCC1)Nc1c2c(cc3c1CCC3)CCC2 | 40.53 |
| Cc1ccc(Oc2cc(F)ccc2O[C@@H]2CCC[C@@H](N)[C@H]2O)cc1 | 30.66 |
| NS(=O)(=O)c1cccnc1NCc1ccco1 | 9.166 |
| Cc1cn2c(n1)CCC(NC(=O)c1[nH]nc(C)c1Br)C2 (stereo not given) | -35.87 |
| NC(=O)c1cc2c(nc1Oc1ccccc1CN1CCCCC1)CCC2 | 23.43 |
| c1ccc2oc(CCCN3CCCCC3Cn3cncn3)nc2c1 (stereo not given) | 60.48 |
| O=C(O)C(F)(F)F.O=C(O)C(F)(F)F.c1cncc(-c2ccc3c(c2)CCC32CCN(Cc3ccco3)CC2)c1 | 82.31 |
| COC1CCN(C(=O)Cn2ccc3ccccc32)CC1 | 2.586 |
| CCSc1nc2ccccc2c(=O)n1OCC(=O)OC | 74.42 |
| COc1ncccc1CNC(=O)NC(C)Cn1cccn1 (stereo not given) | -6.466 |
| Fc1cnc(N2CC3(CCN(Cc4ccsc4)C3)C2)nc1.O=C(O)C(F)(F)F | 30.35 |
| FC(F)(F)c1cc(C2CCCN(c3ncccn3)C2)n2ccnc2n1 (stereo not given) | 58.69 |
| CCCC(=O)NCC(Cc1cccc(F)c1)N1CCCC1=O (stereo not given) | 2.564 |
| Cc1nc(CN2CCCN(Cc3nc4c(F)cccc4[nH]3)CC2)no1 | -62.54 |
| O=C(Nc1cccc2c1CCCC2)C1CCCN1c1nccs1 (stereo not given) | -2.486 |
| CN1CC(=O)N(c2cccc(F)c2)CC12CCNC2 (stereo not given) | -13.58 |
| COc1ccc2c(c1)OCC(Cc1cc(C(=O)N3CCCC3)ccn1)C2 (stereo not given) | 3.952 |
| Cc1noc(-c2cnc(NCC3CCCO3)nc2-c2ccco2)c1C (stereo not given) | 34.64 |
| O=C(NCc1ccncc1)N1CC(Cc2ccccc2F)C1 | 8.731 |
| Cc1cc(-c2ccc(=O)n(CCNC(=O)C3CCC3)n2)c(C)o1 | -20.09 |

| Compound | Percent Effect [%] |
| --- | --- |
| COc1cccc(-c2noc3c2CN(c2nc(C)ncc2C)CC3)c1 | 77.03 |
| Cc1cc(C(=O)N2CCc3c(CN(C)C(C)C)n[nH]c3C2)[nH]n1 | 21.29 |
| Cc1ccc(S(=O)(=O)NCC(O)c2ccoc2)s1 (stereo not given) | 10.79 |
| Cc1noc(C)c1CNC(=O)C(C)Oc1ccccc1F (stereo not given) | -2.201 |
| COc1ncccc1CN1Cc2nccn2CC(CN2CCCC2)C1 (stereo not given) | 6.883 |
| CS(=O)(=O)C1CCN(S(=O)(=O)c2ccc(F)c(F)c2)CC1 | 25.65 |
| COc1ccc(Cl)cc1CCNC(=O)NCc1noc(C)n1 | 15.04 |
| COCCNC(=O)CCc1c(C)nn(-c2nc(C)c(C)c(=O)[nH]2)c1C | 25.57 |
| Cc1cnn(CC2CN(c3cnc4ccccc4n3)CCO2)c1 (stereo not given) | 106.1 |
| CS(=O)(=O)CCSc1n[nH]c(-c2ccc3c(c2)CCC3)n1 | 22.85 |
| O=C(CCc1cccc(F)c1F)N1CCCC(n2cncn2)C1 (stereo not given) | 5.232 |
| Cc1nnc2ccc(N3CCC4(CCOC4)C3)nn12 (stereo not given) | 16.18 |
| Cc1nc(C)n(CC2CCCN2Cc2cccc3c2OCCO3)n1 (stereo not given) | -6.241 |
| Cc1[nH]/c(=N\C(=O)c2csc(NC3CC3)n2)sc1C | 53.16 |
| Cc1ccc(-c2cc(N)c(=O)n(CC(=O)NCC3CC3)n2)s1 | 90.74 |
| Cc1cn2c(n1)CCC(NC(=O)CNS(C)(=O)=O)C2 (stereo not given) | -12.28 |
| Cc1cccc2nc(CNC(=O)N3CCC(N4CC=CC4)C3)cn12 (stereo not given) | 20.26 |
| CCc1cccc(OCCN(C)C(=O)c2ccccc2NCC(=O)O)c1 | 10.74 |
| CCCc1cc(=O)n(CC(=O)NCCOC)c(-n2nc(C)cc2C)n1 | 61.91 |
| CCCc1ccc(N2CCN(Cc3nc4ccccc4n3C)CC2)cc1 | -0.4475 |
| CCN(CC)C1CCN(C(=O)NCc2cccc(-n3ccnc3)c2)C1 (stereo not given) | 34.25 |
| Fc1ccccc1NCc1nc2n(n1)CCCCC2 | 6.356 |
